Assay outcomes (PubChem)
USP17 inh – human USP17-like deubiquitinase inhibition; purified USP17, Ub-rhodamine cleavage fluorescence, 3 h; inhibition, % at 50 µM; AID 1645855; A8MUK1; 47,000 compounds, 6.5% hits
USP28 block – blocks human USP28 ubiquitin-rhodamine cleavage | purified USP28, Ub-rhodamine cleavage fluorescence, 30 min | inhibition, % at 25 µM | 47,000 compounds, 3% hits
USP30 block – blocks human USP30 ubiquitin-rhodamine cleavage. AID 1645860. Q70CQ3. purified USP30, Ub-rhodamine cleavage fluorescence. inhibition, % at 25 µM. 47,000 compounds, 5.3% hits
USP8 block – human USP8 deubiquitinase inhibition; P40818; purified USP8, Ub-rhodamine cleavage fluorescence, 30 min; inhibition, % at 20 µM; 47,000 compounds, 4.2% hits; AID 1645853
OTUD3 block – blocks human OTUD3 ubiquitin-rhodamine cleavage; AID 1645858; 47,000 compounds, 0.7% hits; purified OTUD3, Ub-rhodamine fluorescence, 2 h; Q5T2D3; inhibition, % at 25 µM
Target sequence (Q5T2D3 whole entry, looked up): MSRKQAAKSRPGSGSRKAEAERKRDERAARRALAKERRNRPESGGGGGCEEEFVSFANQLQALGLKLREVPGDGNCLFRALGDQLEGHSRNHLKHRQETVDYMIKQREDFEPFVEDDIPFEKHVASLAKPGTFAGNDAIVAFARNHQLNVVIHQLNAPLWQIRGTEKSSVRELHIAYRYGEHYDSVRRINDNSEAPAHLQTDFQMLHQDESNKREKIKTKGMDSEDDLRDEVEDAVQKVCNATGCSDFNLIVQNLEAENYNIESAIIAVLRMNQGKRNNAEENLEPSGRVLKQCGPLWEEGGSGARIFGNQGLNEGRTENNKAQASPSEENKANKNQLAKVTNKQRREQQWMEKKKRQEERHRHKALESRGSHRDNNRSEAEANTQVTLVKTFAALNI
A number is an active result; - = inactive; . = no result given. Hits are enriched below; roughly 13% of the tested compounds scored in any of these assays. No stated cut-off is given here; in the data, active means inhibition above about 30%; inactive means the rest.

SMILES	USP17 inh	USP28 block	USP30 block	USP8 block	OTUD3 block
CCc1nnsc1C(=O)N1CCCC1c1cc(NC)nc(C)n1 (configuration not stated)	-	-	-	-	-
Cn1c(SCC(=O)Nc2ccc(N3CCOCC3)cc2)nnc1-c1ccco1	-	-	-	-	-
COc1ccccc1CNC(=O)CCC1CCCC1	-	-	-	-	-
Cc1ccc2c(c1)NC(CCC(=O)NCCc1ccc(Cl)cc1)=NS2(=O)=O	59	-	59	-	-
COc1cccc(Cc2nc(-c3cn(-c4cccc(F)c4)nn3)no2)c1	-	32	36	-	-
Cc1nc(-c2noc3ccc(C(=O)N4CCCC4)cc23)co1	-	-	30	-	-
O=C(NC1CCCC1)[C@H]1CC[C@@H]2[C@@H](CCN2c2ncc(F)cn2)O1	-	-	-	-	-
Cc1ccc(C(=O)N(CCO)Cc2ccccc2)cc1S(=O)(=O)N1CCCCC1	-	-	-	-	-
COc1ccccc1-c1nc(-c2nnn(Cc3cccc(F)c3)c2C)no1	-	56	-	-	-
O=C(c1cnn2c(-c3ccc(F)cc3)ccnc12)N1CCCC(O)CC1 (configuration not stated)	-	-	-	-	-
COc1cc2c(cc1OC)CN(C(=O)CCS(=O)(=O)c1ccc(Cl)cc1)CC2	32.1	-	-	76.0	-
Cc1ccc(C2CC(c3ccccc3)n3ncnc3N2C(=O)c2ccccc2)cc1 (configuration not stated)	-	-	-	-	-
Cc1cccnc1-n1c(C)c(C)c2c1ncn1nc(-c3ccco3)nc21	40	-	-	-	-
CSCC[C@H](NC(=O)C1(c2ccc(Cl)cc2)CCCC1)c1nnc2ccccn12	-	-	-	-	-
COCCn1cnc(-c2nc(C(=O)N3CCCN(C)CC3)c3ccccn23)c1	-	-	-	-	-
O=C(c1cc(C2CC2)[nH]n1)N1CCC(Cc2ccccc2)CC1	-	-	32	-	-
Cc1ccccc1NC(=O)N1CCC2(C1)C(=O)N(C)c1ccccc12 (configuration not stated)	-	-	-	-	-
O=C(N[C@H]1C[C@@H]2C[C@H]1CN2C(=O)Nc1ccccc1Cl)c1ccccc1	-	-	-	-	-
COc1ccc(CCNC(=O)Cn2cncn2)cc1OC	-	-	-	-	-
CC1(C)Cc2c(c(N3CCOCC3)nc3sc4c(NCc5ccccn5)ncnc4c23)CO1	-	-	-	-	-
O=C(CCn1c(=O)c2sccc2n(CC(=O)OCc2ccccc2)c1=O)NCc1ccc2c(c1)OCO2	-	-	52	61	35
O=C(CCCC(=O)N(c1cccc(C(F)(F)F)c1)C(C(=O)NC1CCCC1)c1ccc(F)cc1)Nc1ccccn1 (configuration not stated)	-	-	-	-	-
COc1ccc(-c2cc(-c3nnc(COC(=O)CNS(=O)(=O)c4ccccc4)o3)c3ccccc3n2)cc1OC	-	-	-	-	-
O=S(=O)(NCC12CC3CC(CC(C3)C1)C2)c1ccc(Cl)c2ccccc12	-	-	-	-	-
O=C(NCc1ccco1)C1CCN(c2cncnc2N2CCCC2)CC1	-	-	-	-	-
SMILES	USP17 inh	USP28 block	USP30 block	USP8 block	OTUD3 block
COc1cc2nc(NC(=O)c3ccc(F)cc3Cl)sc(=O)c2cc1OC	62	78	92	-	-
CCOC(=O)N1CCC(NC(=O)c2cn(-c3ccc(C)cc3)nn2)CC1	60.0	.	.	-	-
CC(Cc1ccccc1)NC(=O)[C@H](C)N1C(=O)N2CCc3c([nH]c4ccccc34)[C@@]2(C)C1=O (some centres not stated)	-	-	-	-	-
O=C(Cn1c(=O)[nH]c2c(-c3ccc(F)cc3)c[nH]c2c1=O)NCc1ccc(F)cc1	-	-	-	32	-
O=C(/C=C/c1cnc2ccccc2c1)NCc1ccccc1	50.1	-	41.4	-	-
CC(=O)NCC(=O)N1CCCC2(C1)Nc1ccccc1NC2=NC(C)(C)C (configuration not stated)	-	-	-	-	-
COc1ccc(CC(=O)N2CCc3cc(OC)c(OC)cc3C2COc2ccc([N+](=O)[O-])cc2)cc1 (configuration not stated)	-	-	44	-	-
CC(=O)c1ccc(NC(=O)CN2CCC(NC(=O)c3ccccc3)CC2)cc1	-	-	-	-	-
CN(C)[C@@H]1CN(C(=O)CCn2nnc3ccccc32)C[C@H]1O	-	-	-	-	-
O=C(Nc1ccc2c(c1)OCO2)C(Cc1cc(Cl)cc2c1OCOC2)C(=O)c1ccccc1 (configuration not stated)	-	-	-	-	-
O=C(/C=C1\NCCc2cc3c(cc21)OCCCO3)c1ccc(OC(F)(F)F)cc1	-	-	-	53	-
O=C(COC(=O)c1cc(=O)[nH]c2ccccc12)Nc1ccc(Br)cc1Br	-	-	-	-	-
CCN(c1ccccc1)S(=O)(=O)c1ccc(C(=O)Nc2nc3ccc(F)cc3s2)cc1	55	-	-	-	-
Fc1ccc(-c2nnc(CN3CCN(Cc4ccccc4)CC3)o2)cc1	-	-	-	-	-
O=C(Nc1ccc(F)cc1)c1ccc(-c2ccc(N3CCCC3)nn2)cc1	-	-	-	49.1	-
O=C1C=C(O)c2c(O)cccc2C1=O	92	51	-	79	-
Cc1nc(CC(=O)Nc2cc(F)cc(F)c2)sc1C(=O)NC1CC1	-	-	-	61	-
COc1cccc(NC(=O)N2CCN(C3=CC4=NC(C)CN4C=N3)CC2)c1 (configuration not stated)	-	-	-	-	-
CCOC(=O)Cc1cc(=O)n2[nH]c(-c3ccc(C)cc3)cc2n1	31	-	-	-	-
COc1ccccc1C(=O)N1CCC(c2nc3c(nnn3Cc3ccc(C)cc3)c(=O)[nH]2)CC1	-	-	-	-	-
Cc1sc(NC(=O)CN2CCCCC2)nc1-c1ccc2c(c1)CCN2C(=O)c1cccc(F)c1	36	-	-	-	-
CCc1csc(-c2cn(CC(=O)Nc3ccc(C)c(C)c3)cn2)n1	-	-	-	-	-
CN(C)S(=O)(=O)c1cccc(NC(=O)c2cc(-c3cccs3)on2)c1	-	-	-	-	-
O=C1CCSc2ccc(Cl)cc2N1Cc1ccc(Cl)cc1	-	42	-	-	-
CC(C)NC(=O)N1C[C@H]2N(c3ncccn3)CCC[C@@]2(C(=O)NCC2CC2)C1	-	-	-	-	-
C/C=C/C(=O)Nc1ccc(-n2nnc(C(=O)N3CCCC3)n2)cc1	-	-	-	-	-
O=C(NC1CC1)c1ccc2onc(-c3coc(-c4ccccc4)n3)c2c1	-	-	37.5	-	-
Cc1cccc(CNC(=O)C2CCCN(S(=O)(=O)N3CCCCC3)C2)c1 (configuration not stated)	.	-	-	32	-
O=C(CNc1nc(Nc2ccccc2F)nc(Nc2ccccc2F)n1)Nc1ccccc1	-	49	81	-	-
CCc1ccc(CN2CC[C@@H]3CN(c4ncccn4)CCO[C@@H]3C2)o1	-	.	.	-	-
